According to PubChem BioAssay AID2330 (Broad Institute, 2010):
In all, about 37,000 compounds went through this assay and about 2,800 (7.6%) were called active. Inconclusive results (about 1%) are left out. Rule as the data show it: active = inhibition above about 80%; inconclusive = no clear call, values can overlap the other calls; inactive = below that. The list comes from a sample in which actives are over-represented; it also holds similar structures and randomly drawn compounds.

Assay: NOMO-1 AML cell viability reduction, primary screen, STK33 inhibitor project, CellTiter-Glo luminescence (AID 2330)
Settings: NOMO-1 AML viability, 72 h, active compounds read high, concentration not given here

Structure (SMILES)	inhibition
C[C@H]1CN([C@@H](C)CO)C(=O)Cc2cc(NC(=O)Cc3cn(C)c4ccccc34)ccc2O[C@H]1CN(C)Cc1ccccc1	7.92% (inactive)
C[C@@H]1CN([C@@H](C)CO)C(=O)c2cccc(NC(=O)c3ccncc3)c2O[C@H]1CN(C)S(=O)(=O)c1ccc(F)cc1	19.5% (inactive)
Cc1noc(C)c1NC(=O)Nc1ccc2c(c1)C(=O)N([C@@H](C)CO)C[C@H](C)[C@@H](CN(C)C(=O)Nc1ccccc1)O2	-19% (inactive)
COc1ccccc1NC(=O)c1ccc(OCC(=O)O)cc1	-18.7% (inactive)
COC(=O)C1=CO[C@@H](O[C@@H]2O[C@H](CO)[C@@H](O)[C@H](O)[C@H]2O)[C@@H]2[C@@](C)(O)[C@@H](OC(=O)/C=C/c3ccc(OC)c(OC)c3)C[C@]12O	11.5% (inactive)
CCn1c2ccccc2c2nnc(SCC(=O)O)nc21	11.8% (inactive)
COc1ccc(CCn2c(C)nc(=O)c(-c3ccccc3)c2C)cc1OC	2.96% (inactive)
Cc1noc(C)c1NC(=O)Nc1ccc2c(c1)CC(=O)N([C@@H](C)CO)C[C@@H](C)[C@@H](CN(C)Cc1ccc(Cl)c(Cl)c1)O2	58.1% (inactive)
Cc1ccc(Cn2c(NCc3nc4ccccc4n3C)nc3ccccc32)cc1	7.82% (inactive)
COc1ccccc1NC(=O)CSc1n[nH]c(C)n1	4.79% (inactive)
c1ccc2[nH]c(CSc3nc4ccccc4[nH]3)nc2c1	6.35% (inactive)
O=C1C(=O)N(CCn2c3ccccc3c3nc4ccccc4nc32)c2ccccc21	119% (active)
C[C@H]1CN([C@@H](C)CO)C(=O)c2cccc(NC(=O)CCCCCC(=O)Nc3ccccc3N)c2O[C@@H]1CN(C)S(=O)(=O)c1cn(C)cn1	5.62% (inactive)
Cc1ccc(S(=O)(=O)N(C)C[C@@H]2Oc3c(NC(=O)C4CCCCC4)cccc3C(=O)N([C@H](C)CO)C[C@H]2C)cc1	16.1% (inactive)
COc1ccc(NC(=O)Nc2ccc3c(c2)C(=O)N([C@H](C)CO)C[C@H](C)[C@@H](CN(C)C(=O)Nc2ccc4c(c2)OCO4)O3)cc1	14.3% (inactive)
Cc1cc(C)c(OCC(=O)Nc2cccnc2)c(Br)c1	5.52% (inactive)
NC(CC(=O)Nc1ccc(Cl)cc1)C(=O)O (centres undefined)	16.1% (inactive)
C[C@@H]1CN([C@H](C)CO)C(=O)c2cccc(NS(=O)(=O)c3ccc(F)cc3)c2O[C@@H]1CN(C)C(=O)Nc1ccc(C(F)(F)F)cc1	101% (active)
CC(C)NC(=O)Nc1ccc2c(c1)C(=O)N([C@@H](C)CO)C[C@@H](C)[C@H](CN(C)Cc1ccc(Cl)c(Cl)c1)O2	44.5% (inactive)
O=C(O)CCSc1nnc2c(n1)[nH]c1ccccc12	16.8% (inactive)
C[C@H]1CN([C@@H](C)CO)C(=O)Cc2cc(NC(=O)Nc3ccc(C(F)(F)F)cc3)ccc2O[C@H]1CN(C)Cc1ccc(C(=O)O)cc1	12.6% (inactive)
C[C@H](CO)N1C[C@H](C)[C@@H](CN(C)Cc2ccc(Cl)c(Cl)c2)Oc2ccc(NS(=O)(=O)c3ccccc3)cc2C1=O	20.4% (inactive)
COc1ccc(N(C(C)C(=O)Nc2cccc(Br)c2)S(C)(=O)=O)cc1 (centres undefined)	-13.9% (inactive)
COC(=O)c1cc(OC)c(OC)cc1NC(=O)c1cc(-c2ccc(C)o2)nc2ccccc12	92.8% (active)
O=C(c1ccccc1)c1cnn(-c2ccc(Cl)cc2)n1	18.2% (inactive)

Structure (SMILES)	inhibition
CC(C)=CCCC1(C)C=Cc2c(ccc3c2[nH]c2cc(O)c(C)cc23)O1 (centres undefined)	108% (active)
CCOC(=O)c1nnn2c3ccccc3c(=O)n(C)c12	-3.54% (inactive)
CC1CCCCC1NC(=O)CSc1nnc(N)s1 (centres undefined)	13.1% (inactive)
COc1ccc(CN(C)C[C@H]2Oc3ccc(NC(=O)Cc4ccccc4)cc3CC(=O)N([C@@H](C)CO)C[C@@H]2C)cc1	22.8% (inactive)
COc1ccc(CN(C)C[C@@H]2Oc3ccc(NC(=O)Nc4ccc(OC)cc4)cc3CC(=O)N([C@H](C)CO)C[C@H]2C)cc1	22% (inactive)
CN1CCN(CC(=O)Nc2sc3c(c2C#N)CCC(C(C)(C)C)C3)CC1 (centres undefined)	115% (active)
C[C@H](CO)N1C[C@H](C)[C@H](CN(C)Cc2ccc(C(=O)Nc3ccccc3N)cc2)Oc2ccc(NC(=O)Nc3ccccc3)cc2CC1=O	141% (active)
COc1ccc(NC(=O)N(C)C[C@H]2Oc3ccc(NC(=O)NC(C)C)cc3CC(=O)N([C@H](C)CO)C[C@H]2C)cc1	3.6% (inactive)
COc1ccc(CN(C)C[C@H]2Oc3ccc(NS(=O)(=O)c4c(C)noc4C)cc3CC(=O)N([C@H](C)CO)C[C@H]2C)cc1	5.72% (inactive)
CCOC(=O)c1nnn2c1nc(N1CCN(c3ccccc3)CC1)c1ccccc12	101% (active)
COc1ccc(NC(=O)Nc2ccc3c(c2)C(=O)N([C@H](C)CO)C[C@H](C)[C@H](CN(C)C(=O)Nc2c(C)noc2C)OCCCC[C@@H](C)O3)cc1	-10.5% (inactive)
C[C@@H]1CN([C@H](C)CO)C(=O)c2cc(NC(=O)Cn3cnnn3)ccc2O[C@@H]1CN(C)Cc1ccc(C(F)(F)F)cc1	21.9% (inactive)
Cc1noc(C)c1NC(=O)Nc1ccc2c(c1)CC(=O)N([C@H](C)CO)C[C@@H](C)[C@@H](CN(C)Cc1ccc(C(F)(F)F)cc1)O2	25.7% (inactive)
Oc1cc2c(cc1O)CN(C(=S)NCCc1ccc(Cl)cc1)CCC2	96.6% (active)
C[C@H](CO)N1C[C@H](C)[C@H](CN(C)C(=O)Nc2ccc(C(F)(F)F)cc2)Oc2ccc(NC(=O)Nc3ccccc3)cc2C1=O	85.9% (active)
O=C(Nc1ccccc1)Nc1cc(C2CC2)nn1-c1ccccc1	16.4% (inactive)
Cc1ccnc(NC(c2cccc(Br)c2)c2ccc3ccc(C)nc3c2O)c1 (centres undefined)	126% (active)
Cc1cccc(N(CC(=O)Nc2cccc([N+](=O)[O-])c2)S(C)(=O)=O)c1C	-1.91% (inactive)
C[C@@H]1CN([C@@H](C)CO)C(=O)c2cc(NS(C)(=O)=O)ccc2O[C@H]1CN(C)C(=O)Nc1ccc(F)cc1	37.9% (inactive)
OC(c1nc2ccccc2[nH]1)C(O)C(O)C(O)c1nc2ccccc2[nH]1 (centres undefined)	-2.04% (inactive)
COC(=O)c1ccc(NC(=O)CSc2nc(-c3ccccc3)cc(=O)[nH]2)cc1	0.0616% (inactive)
C[C@@H]1CN([C@H](C)CO)C(=O)Cc2cc(NC(=O)Nc3ccccc3)ccc2O[C@H]1CN(C)Cc1ccc(Cl)c(Cl)c1	30.1% (inactive)
C[C@@H]1CN([C@H](C)CO)C(=O)c2cc(NC(=O)Nc3ccc(C(F)(F)F)cc3)ccc2O[C@H]1CN(C)C(=O)Nc1ccccc1	24.7% (inactive)
Cc1cc(C)n2nc(SCC(=O)Nc3ccccc3[N+](=O)[O-])nc2n1	4.39% (inactive)
CCc1cc(C(=O)OC)c(NC(=S)Nc2ccc(OC)cc2[N+](=O)[O-])s1	22.2% (inactive)

Structure (SMILES)	inhibition
O=C1C2=C(Nc3ccccc3S(=O)(=O)C2c2ccc(Cl)cc2)c2ccccc21 (centres undefined)	121% (active)
C[C@@H]1CN([C@H](C)CO)C(=O)Cc2cc(NC(=O)Cc3ccccc3)ccc2O[C@H]1CN(C)Cc1ccc(Oc2ccccc2)cc1	13.7% (inactive)
C[C@@H]1CN([C@H](C)CO)C(=O)Cc2cc(NC(=O)Nc3ccc4c(c3)OCO4)ccc2O[C@H]1CN(C)Cc1ccc(C(F)(F)F)cc1	77% (inactive)
CC(C)NC(=O)N(C)C[C@H]1Oc2ccc(NC(=O)Cn3cnnn3)cc2CC(=O)N([C@H](C)CO)C[C@H]1C	36.1% (inactive)
COc1ccc(CCCOC(Cn2ccnc2)c2ccc(OC)cc2)cc1 (centres undefined)	114% (active)
C[C@H](CO)N1C[C@H](C)[C@@H](CN(C)Cc2ccc(Cl)c(Cl)c2)Oc2c(NC(=O)C3CCCCC3)cccc2C1=O	102% (active)
C[C@@H]1CN([C@@H](C)CO)C(=O)c2cccc(NC(=O)Nc3ccc(F)cc3)c2O[C@@H]1CN(C)C(=O)Nc1ccccc1	35.8% (inactive)
C[C@H]1CN([C@@H](C)CO)C(=O)Cc2cc(NC(=O)Cc3ccccc3)ccc2O[C@@H]1CN(C)Cc1ccc(Cl)c(Cl)c1	96.8% (active)
COc1ccc(OC)c(NC(=O)CSc2nc(-c3ccccc3)cc(=O)[nH]2)c1	5.5% (inactive)
CSC1=N/C(=C\C=C\c2cccs2)C(=O)S1	123% (active)
COc1cc2c(cc1NC(=O)CN(C)S(=O)(=O)c1ccc(Br)cc1)oc1ccccc12	-7.24% (inactive)
COC(=O)C1=C(C)Nc2c(c(=O)n(C)c(=O)n2C)C1c1cccc(OCc2ccccc2)c1 (centres undefined)	7.28% (inactive)
C[C@@H]1CN([C@@H](C)CO)C(=O)c2cccc(NC(=O)Nc3ccccc3)c2O[C@H]1CN(C)Cc1ccccc1	117% (active)
Cc1noc(C)c1NC(=O)Nc1ccc2c(c1)C(=O)N([C@H](C)CO)C[C@@H](C)[C@@H](CN(C)Cc1ccccc1)O2	-0.997% (inactive)
C=CC(=O)c1ccc2ccccc2c1	98.4% (active)
COC(=O)c1ccccc1NC(=O)CN(c1ccc2c(c1)OCCO2)S(C)(=O)=O	-1.24% (inactive)
Cc1ccc(S(=O)(=O)Nc2ccc3c(c2)C(=O)N([C@@H](C)CO)C[C@H](C)[C@H](CN(C)C(=O)Nc2ccc(C(F)(F)F)cc2)O3)cc1	4.18% (inactive)
C[C@@H]1CN([C@H](C)CO)C(=O)c2cc(NC(=O)Nc3ccccc3)ccc2O[C@H]1CN(C)Cc1ccc(Cl)c(Cl)c1	-8.23% (inactive)
CCN1CCN(C(=O)N[C@@H](C(=O)N[C@@H]2C(=O)N3C(C(=O)O)=C(CSc4nnnn4C)CS[C@H]23)c2ccc(O)cc2)C(=O)C1=O	16.9% (inactive)
O=C(Oc1ccccc1)c1cccc(COC(=O)c2cc3ccccc3oc2=O)c1	5.03% (inactive)
C[C@H](CO)N1C[C@H](C)[C@H](CN(C)S(=O)(=O)c2cn(C)cn2)Oc2c(NC(=O)c3ccncc3)cccc2C1=O	29.1% (inactive)
O=C(CSc1nnc(-c2ccccc2Cl)n1-c1ccccc1)Nc1ccc([N+](=O)[O-])cc1	18.6% (inactive)
C[C@H]1CN([C@@H](C)CO)C(=O)Cc2cc(NC(=O)Nc3ccc4c(c3)OCO4)ccc2O[C@H]1CN(C)Cc1ccc(C(=O)Nc2ccccc2N)cc1	127% (active)
Cc1ccc(CC2C(=O)N(c3cccc(C(F)(F)F)c3)C(=O)C2C)cc1 (centres undefined)	54.7% (inactive)
